Screening results as filed in PubChem BioAssay.
RORgamma inh = inhibitors of mouse ROR gamma transcriptional activity; P51450; Drosophila S2 Gal4-RORgamma UAS-luciferase reporter, 20 h; Potency, µM (titrated, usually from 53.6 µM), for inactives: at the top dose activity change, negative = inhibition, hits mostly inhibitors; 310,000 tested, 5.4% active; note: nearly all actives have a fitted effect of over 60% in size
Target sequence (P51450 whole entry, looked up, the tested form may be a part): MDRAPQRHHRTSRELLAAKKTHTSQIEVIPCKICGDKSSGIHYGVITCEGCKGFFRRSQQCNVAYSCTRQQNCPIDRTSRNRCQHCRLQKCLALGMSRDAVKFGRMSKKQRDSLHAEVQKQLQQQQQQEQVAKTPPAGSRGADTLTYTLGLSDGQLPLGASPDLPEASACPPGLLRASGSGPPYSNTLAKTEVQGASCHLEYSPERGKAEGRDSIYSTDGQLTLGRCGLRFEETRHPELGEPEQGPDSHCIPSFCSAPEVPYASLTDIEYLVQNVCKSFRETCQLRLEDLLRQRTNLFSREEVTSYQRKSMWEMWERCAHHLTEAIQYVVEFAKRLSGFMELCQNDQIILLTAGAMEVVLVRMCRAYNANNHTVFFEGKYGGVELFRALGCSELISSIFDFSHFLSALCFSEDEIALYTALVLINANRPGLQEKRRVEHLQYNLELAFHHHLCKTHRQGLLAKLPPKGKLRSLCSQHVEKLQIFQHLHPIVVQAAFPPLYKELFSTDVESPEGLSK
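Read-out: Photinus luciferase luminescence; inhibitors lower reporter signal. Insect Schneider cells with Gal4-ROR gamma fusion under metallothionein promoter, UAS reporter; 700 uM final copper sulfate induction, 20 hr, ambient temperature.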
VP16 counter = inhibits Gal4-VP16 luciferase reporter, ROR gamma counter-screen; Drosophila S2 Gal4-VP16 UAS-luciferase, luminescence, 20 h; Potency, µM (titrated, usually from 53.6 µM), for the others: top-dose activity, negative = inhibition, usual class: inhibitors; 310,000 tested, 3.5% active;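 note: Gal4-VP16 expression switched on by copper sulfate through the metallothionein promoter; nearly all actives have a fitted effect of over 50% in size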
KinaseGlo FLuc = Kinase-Glo luciferase inhibition (counter-screen); Kinase-Glo luciferase, ATP luminescence, 8 min; Potency, µM (series often up to 38.3 µM), for inactives: at the highest dose activity change, negative = inhibition, hits mostly inhibitors; 200,000 tested, 0.28% active; AID 1379; note: nearly all actives have a fitted effect of over 60% in size
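Kinase-Glo luciferase light output from ATP and luciferin was measured with 10 uM ATP, within the enzyme's linear range. Buffer: 50 mM imidazole pH 7.2, 50 mM KCl, 7 mM MgCl2, 0.01% Tween 20, 0.05% BSA; luminescence read after 8 min at ambient temperature.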
Numbers without * were called inactive; ? = inconclusive; / = no result given; [ ] = another dose, or the depositor's remark. This is a sample that favours compounds with a hit; in the whole collection about 6.4% have one here. Calls come from the whole dose curve; as a rule, active = well fitted curve in the direction sought with a large enough effect; inconclusive = small, poorly fitted or top-dose-only effect, or another doubt; inactive = no such curve, though single readings can be large; an effect the other way counts as inactive or inconclusive. % is set by controls: 0 for no effect and ±100 for the full control effect; potency is the fitted concentration of half-maximal effect.

SMILES | RORgamma inh | VP16 counter | KinaseGlo FLuc
COC(=O)c1cc(OC)c(OC)cc1NC(=S)N1CCN(c2ccccn2)CC1 | 11µM* | 6% | 3%
NC(=O)CSc1nnc(COc2ccccc2)n1C1CCCCC1 | 14% | 2% | -3%
COc1ccc(-c2oc3c(OC)c(OC)c(OC)c(O)c3c(=O)c2OC)cc1OC | 11µM* | ? | /
COc1cccc(C2CC(c3cccc(NS(C)(=O)=O)c3)=NN2C(=O)c2ccccc2)c1OC (centres undefined) | 2µM* | -13% | -2%
O=C(CCNC(=O)c1ccccc1Cl)Nc1cc(S(=O)(=O)N2CCOCC2)ccc1N1CCCC1 | -5% | -6% | /
COc1ccccc1NC(=S)NCc1ccc(Cl)cc1 | 11µM* | 8.9µM* | /
CCOC(=O)c1c(C)cc(C)[nH]c1=O | 0% | -1% | -3%
CCc1ccc(CN(C)Cc2nc(Cc3cccc(C(F)(F)F)c3)no2)nc1 | 2.2µM* | ? | /
CCN(C(=O)c1cccc(NC(=O)c2ccccc2)c1)C1CCCCC1 | 18% | 0% | /
OCCNc1nc(-c2ccccc2)c2ccccc2n1 | 31% | 1% | -4%
O=c1c(-c2cccs2)nc2cnc(N3CCOCC3)nc2n1Cc1cccs1 | 15% | 2% | /
Fc1ccccc1NC(=S)NC1CCCC1 | 11µM* | ? | /
C=CCn1c(=O)c(CCC(=O)Nc2ccc(N3CCOCC3)cc2)nc2cc(C(F)(F)F)ccc21 | 22% | -4% | /
Cc1cccc(-c2noc(CN(C)C(=O)c3ccc4c(c3)OCO4)n2)c1 | 11% | -3% | /
CC1=NN(c2ccc([N+](=O)[O-])cc2)C(=O)/C1=C\N(C)C | 2% | ? | 13µM*
Cc1ccccc1C(=O)Nc1ccccc1C(=O)N1CCC(C)CC1 | 3% | 4% | /
CCC(Sc1ccccn1)C(=O)Nc1cccc([N+](=O)[O-])c1 (centres undefined) | 16µM* | ? | /
CNC(=O)[C@H]1O[C@@H](n2cnc3c(N)ncnc32)[C@H](O)[C@H]1O | / | / | -4%
COc1ccc(/C=C/C(=O)c2cccs2)cc1OC | ? | ? | -23%
CC(Cc1cccs1)NC(=S)Nc1ccc(Cl)cc1 (centres undefined) | 7.1µM* | 14µM* | 3%
CCn1c(SCc2cccc(C)c2)nnc1-c1ccccc1 | 15% | -1% | 0%
C/C(=N\NC(N)=S)C1=CCC2C3CC[C@H]4CC(O)CC[C@]4(C)C3CC[C@]12C (some centres undefined) | 2.5µM* | ? | /
CC(=O)OCC(NC(=O)C(COCc1ccccc1)NC(=O)OC(C)(C)C)C1OC(n2cc(F)c(=O)[nH]c2=O)C(OC(C)=O)C1OC(C)=O (centres undefined) | 3% | -15% | /
O=C(Nc1ccc(O)c(-c2nc3ccccc3o2)c1)C1(c2ccc(Br)cc2)CCCC1 | 6.3µM* | 5.6µM* | 2%
O=C(c1ccccc1)c1ncc[nH]1 | 17% | 30% | /
SMILES | RORgamma inh | VP16 counter | KinaseGlo FLuc
COc1ccc(OCC(=O)c2c[nH]c3ccccc23)cc1 | -16% | -3% | -2%
CC(=O)Nc1ccccc1NC(=O)c1ccc(C)cc1C | 12% | -9% | 0%
Cc1c(O)ccc(/C=N/Nc2nc(-c3cccnc3)nc3ccccc23)c1O | 4.5µM* | 18µM* | /
COc1ccc(CC(=O)n2c(CC#N)nc3ccccc32)cc1OC | 11µM* | ? | -4%
O=C(CSc1nnc(CNC(=O)c2c(F)cccc2F)o1)NCc1ccccc1Cl | 19% | 2% | /
CCOc1cc(NC(=S)NCCCN2CCOCC2)c(OCC)cc1NC(=O)c1ccc(C)cc1 | 9% | -5% | -5%
COc1ccc(CCN(C)CCCOc2ccc(S(=O)(=O)c3[nH]c4ccccc4c3C(C)C)cc2)cc1OC | 14µM* | 18µM* | 4%
Cc1ccccc1-n1ncc2c1CC(C)(C)CC2NC(=O)CCN1CCCCC1=O (centres undefined) | -19% | -9% | /
COc1ccc(C(=O)NCCSc2ccc(C)cc2)cc1 | 14% | 2% | -2%
CC(=O)NC(CC(=O)OCC(=O)Nc1ccc2c(c1)OCO2)c1ccccc1 (centres undefined) | -25% | -6% | /
Cc1cc(C(=O)CCl)c(C)n1CCc1ccccc1 | 17% | -12% | 2%
O=C(CCCC(=O)Nc1ccc(Br)cc1)N/N=C/c1ccccc1 | ? | 20% | /
CN(Cc1nc(-c2cccnc2)no1)S(=O)(=O)c1ccc(Br)cc1 | 40% | 11µM* | 2%
CC(C)c1c(C(=O)N/N=C/c2ccncc2)nnn1-c1nonc1N | 16% | 2% | /
CC(C)N(Cc1ccccc1)C(=O)CN1C(=O)COc2ccc(S(=O)(=O)N3CCCCCC3)cc21 | 24% | 0% | /
COc1ccc(NC(=S)NCCc2ccccc2)c(C)c1 | 6.3µM* | 4µM* | /
Cc1cn([C@H]2C[C@@H](N=[N+]=[N-])[C@@H](CO)O2)c(=O)[nH]c1=O | / | / | -2%
CC1=CC23C(=O)C(C=C(CO)[C@@H](O)[C@]2(O)[C@H]1O)[C@H]1[C@@H](C[C@H]3C)C1(C)C (some centres undefined) | 5% | -4% | /
Cc1cc(NC(c2cccnc2)c2ccc3cccnc3c2O)no1 (centres undefined) | 4µM* | 6.3µM* | 0%
N#Cc1ccc(OCC(=O)N/N=C2/CC(c3ccccc3)Oc3ccccc32)cc1 (centres undefined) | 11µM* | 11µM* | -1%
Cc1ccc(-c2nc(-c3cccnc3)sc2CC(=O)Nc2ccc3nc(C)sc3c2)cc1 | ? | -22% | -4%
CCCCCC(O)c1ccc([C@H]2CCC(=O)[C@@H]2CCCCCCC(=O)O)cc1 (some centres undefined) | 4% | -8% | /
COc1cccc(N2CCN(C(=O)C3CCCN(c4ncnc5c4nc4n5CCCCC4)C3)CC2)c1 (centres undefined) | 43% | -3% | /
O/N=C/c1ccc2ccccc2n1 | -30% | -5% | /
O=C(N/N=C/c1ccncc1)c1cccc([N+](=O)[O-])c1 | 7% | -2% | -1%
CC(C)c1ccc(/C=N/NC(=O)c2nnn(-c3nonc3N)c2CSC2=NCCS2)cc1 | 16µM* | ? | 1%
CSc1ncnc2c1ncn2C1OC(CO)C(O)C1O (centres undefined) | 0% | -8% | 0%
CN(C)c1ccc(/C=N/Nc2nc3ccccc3o2)cc1 | 6.3µM* | 11µM* | /
